Calls of active or inactive are those of the source. How the source made its calls: active means hit-call score of the fitted dose curve at least 0.9, where 1 is the maximum; inactive means score below 0.9.
Legend:
[1] = ATG_CRE_CIS: Attagene CIS-FACTORIAL HepG2 Assay for human cAMP Responsive Element (CRE) binding protein 3 (AID 2282926); conditions: HepG2 CRE cis-reporter, Attagene multiplexed mRNA; actives raise or lower the signal
In short: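 HepG2 cells transiently transfected with cis-element-driven multiple reporter transcription units; CRE reporter mRNA measured 24 h after dosing by RT-PCR, 6-FAM labelling, HpaI digestion and capillary electrophoresis. Bidirectional fit versus DMSO baseline.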

[2] = biological target: CCAAT/enhancer-binding protein beta (Homo sapiens) (UniProt P17676); experiment: ATG_C_EBP_CIS: Attagene CIS-FACTORIAL HepG2 Assay for human CCAAT/Enhancer Binding Protein (C/EBP) beta (AID 2282927); conditions: HepG2 Attagene cis-factorial transcription factor reporter; actives raise or lower the signal
In short: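 Endogenous transcription factor activity in human liver HepG2 cells is inferred from induction of a CEBPB-linked reporter mRNA. Exposure lasts 24 h; activity is fitted in both directions relative to DMSO.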

[3] = ATG_CMV_CIS: Attagene CIS-FACTORIAL HepG2 Assay for human CMV (Internal Marker) (AID 2282928); conditions: HepG2 CMV promoter reporter, transcription factor profiling; actives raise or lower the signal;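 further: endpoint acts as a background internal control marker rather than a target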
In short: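 After transient transfection of HepG2 with reporter transcription units driven by cis-regulatory promoters, cells receive test chemical for 24 h. Labeled reporter amplicons, digested with HpaI, are sized and quantified by capillary electrophoresis against DMSO.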

[4] = ATG_DR4_LXR_CIS: Attagene CIS-FACTORIAL HepG2 Assay for human Liver X Receptor (LXR), DR4 submotif (AID 2282929); conditions: HepG2 Attagene DR4 cis-reporter, mRNA transcription; actives raise or lower the signal
In short: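 Transiently transfected HepG2 liver cells; cis-regulated reporters; 24 h dosing. RT-PCR plus CE read-out of reporter mRNA. DMSO baseline, bidirectional curve fitting.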

[5] = biological target: Aryl hydrocarbon receptor (Homo sapiens) (UniProt P35869); experiment: ATG_Ahr_CIS: Attagene CIS-FACTORIAL HepG2 Assay for human Aryl Hydrocarbon Receptor (Ahr) (AID 2282930); conditions: HepG2 AhR cis-factorial reporter transcription; actives raise or lower the signal
In short: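 Transient MRTU transfection of HepG2 → 24 h compound exposure → total RNA, oligo(dT) RT → PCR, 6-FAM extension, HpaI cut → CE fluorescence. DMSO = baseline; bidirectional curve fit.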

[6] = ATG_AP_1_CIS: Attagene CIS-FACTORIAL HepG2 Assay for human Activator Protein 1 (AP-1) (AID 2282931); conditions: HepG2 Attagene cis-factorial AP-1 reporter mRNA; actives raise or lower the signal
In short: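 We transfected HepG2 cells transiently with a set of cis-regulated reporter transcription units, dosed them for 24 h, and quantified reporter mRNA via RT-PCR and capillary electrophoresis, scoring gain or loss of signal relative to DMSO.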

[7] = ATG_AP_2_CIS: Attagene CIS-FACTORIAL HepG2 Assay for human Activator Protein 2 (AP-2) (AID 2282932); conditions: HepG2 AP-2 cis-reporter, Attagene transcription factor profiling; actives raise or lower the signal
In short: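 Step one: transient transfection of HepG2 with reporter transcription units. Step two: 24 h chemical exposure. Step three: RNA extraction, RT-PCR, labelled fragment analysis by capillary electrophoresis; DMSO serves as baseline.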

[8] = ATG_BRE_CIS: Attagene CIS-FACTORIAL HepG2 Assay for human Bone Morphogenetic Protein (BMP) Response Element (BRE) (AID 2282933); conditions: HepG2 BMP response element reporter, Attagene transcription factor profiling; actives raise or lower the signal
In short: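 After a 24 h chemical treatment, transiently transfected HepG2 cells were lysed for RNA; reporter transcripts were quantified by fluorescent RT-PCR and capillary electrophoresis, normalised to DMSO.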

[9] = biological target: Retinoic acid receptor alpha (Homo sapiens) (UniProt P10276); experiment: ATG_DR5_RAR_CIS: Attagene CIS-FACTORIAL HepG2 Assay for human Retinoic Acid Receptor Alpha (RARE), DR5 submotif (AID 2282934); conditions: HepG2 Attagene cis-factorial RARE DR5 reporter, mRNA; actives raise or lower the signal;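 on AC50: reporter responds to endogenous RAR alpha beta and gamma in HepG2 not RARA alone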
In short: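 Transient MRTU transfection of HepG2; 24 h compound treatment; TriZol RNA, oligo(dT) RT, PCR, FAM labelling, capillary electrophoresis. Bidirectional fit vs DMSO. Endogenous TF activity at DR5 RARE.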

[10] = biological target: Transcription factor E2F1 (Homo sapiens) (UniProt Q01094); experiment: ATG_E2F_CIS: Attagene CIS-FACTORIAL HepG2 Assay for human E2F Transcription Factor 1 (AID 2282935); conditions: HepG2 Attagene cis-reporter, E2F reporter RNA transcripts; actives raise or lower the signal
In short: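 Total RNA from 24 h-treated, reporter-transfected HepG2 cells undergoes DNase I treatment, oligo(dT) reverse transcription, PCR and 6-FAM primer extension before capillary electrophoresis.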

Chain of Transcription factor E2F1 (Homo sapiens) (Q01094 whole entry, looked up): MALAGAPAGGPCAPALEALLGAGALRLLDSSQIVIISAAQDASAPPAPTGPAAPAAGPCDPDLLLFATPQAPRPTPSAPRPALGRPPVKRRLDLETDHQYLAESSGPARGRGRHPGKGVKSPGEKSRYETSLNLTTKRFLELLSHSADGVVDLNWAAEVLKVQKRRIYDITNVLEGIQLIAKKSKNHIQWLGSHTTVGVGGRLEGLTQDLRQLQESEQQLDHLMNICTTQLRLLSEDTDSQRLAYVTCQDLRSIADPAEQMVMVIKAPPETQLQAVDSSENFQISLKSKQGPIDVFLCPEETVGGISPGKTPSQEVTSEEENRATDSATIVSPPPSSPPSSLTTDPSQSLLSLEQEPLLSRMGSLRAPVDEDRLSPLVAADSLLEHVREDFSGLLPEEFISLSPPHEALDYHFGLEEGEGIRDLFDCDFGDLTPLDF
Chain of Aryl hydrocarbon receptor (Homo sapiens) (P35869 whole entry, looked up): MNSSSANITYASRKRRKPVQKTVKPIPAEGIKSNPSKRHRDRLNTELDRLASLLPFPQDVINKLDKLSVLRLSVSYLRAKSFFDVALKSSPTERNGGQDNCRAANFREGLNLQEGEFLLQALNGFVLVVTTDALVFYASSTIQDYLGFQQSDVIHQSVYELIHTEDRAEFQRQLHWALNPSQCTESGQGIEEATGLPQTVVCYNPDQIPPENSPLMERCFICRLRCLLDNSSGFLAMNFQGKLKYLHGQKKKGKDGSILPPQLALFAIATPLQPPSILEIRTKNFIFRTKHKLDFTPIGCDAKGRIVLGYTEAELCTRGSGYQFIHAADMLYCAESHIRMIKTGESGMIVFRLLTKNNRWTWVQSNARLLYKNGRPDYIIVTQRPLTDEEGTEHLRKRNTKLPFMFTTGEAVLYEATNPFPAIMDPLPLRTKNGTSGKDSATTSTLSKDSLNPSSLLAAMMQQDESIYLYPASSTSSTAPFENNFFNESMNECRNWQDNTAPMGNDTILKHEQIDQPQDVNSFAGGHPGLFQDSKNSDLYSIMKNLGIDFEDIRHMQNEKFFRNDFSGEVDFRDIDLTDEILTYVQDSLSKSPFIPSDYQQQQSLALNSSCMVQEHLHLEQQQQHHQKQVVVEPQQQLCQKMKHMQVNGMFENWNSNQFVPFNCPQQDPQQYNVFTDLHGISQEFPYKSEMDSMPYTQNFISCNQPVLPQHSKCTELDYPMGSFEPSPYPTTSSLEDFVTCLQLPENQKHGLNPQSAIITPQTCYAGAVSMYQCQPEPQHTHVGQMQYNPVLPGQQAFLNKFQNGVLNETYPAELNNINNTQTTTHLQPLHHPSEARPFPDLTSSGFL
Chain of CCAAT/enhancer-binding protein beta (Homo sapiens) (P17676 whole entry, looked up): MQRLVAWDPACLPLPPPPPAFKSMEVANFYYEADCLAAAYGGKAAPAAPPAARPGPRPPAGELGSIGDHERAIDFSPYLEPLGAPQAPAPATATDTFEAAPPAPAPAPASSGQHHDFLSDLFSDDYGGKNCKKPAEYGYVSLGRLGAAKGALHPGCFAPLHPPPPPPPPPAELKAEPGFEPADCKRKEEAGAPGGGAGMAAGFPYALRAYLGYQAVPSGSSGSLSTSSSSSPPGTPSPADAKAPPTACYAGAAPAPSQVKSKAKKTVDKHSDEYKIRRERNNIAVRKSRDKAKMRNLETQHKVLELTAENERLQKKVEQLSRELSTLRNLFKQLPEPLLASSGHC
Chain of Retinoic acid receptor alpha (Homo sapiens) (P10276 whole entry, looked up): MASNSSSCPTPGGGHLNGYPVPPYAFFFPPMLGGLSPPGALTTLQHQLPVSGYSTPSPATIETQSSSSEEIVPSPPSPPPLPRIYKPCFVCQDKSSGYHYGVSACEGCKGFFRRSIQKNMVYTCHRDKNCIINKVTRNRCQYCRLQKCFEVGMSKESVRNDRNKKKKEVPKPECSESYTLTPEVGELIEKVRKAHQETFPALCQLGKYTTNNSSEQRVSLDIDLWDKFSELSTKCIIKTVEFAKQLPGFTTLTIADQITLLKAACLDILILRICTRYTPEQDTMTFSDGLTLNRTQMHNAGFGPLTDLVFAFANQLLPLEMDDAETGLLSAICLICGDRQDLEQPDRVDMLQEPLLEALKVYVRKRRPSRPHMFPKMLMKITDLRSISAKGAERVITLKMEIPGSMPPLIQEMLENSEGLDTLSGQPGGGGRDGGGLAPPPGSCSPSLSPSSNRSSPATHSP

| SMILES | outcome [1] | outcome [2] | outcome [3] | outcome [4] | outcome [5] | outcome [6] | outcome [7] | outcome [8] | outcome [9] | outcome [10] | AC50 [9] | AC50 [5] | AC50 [4] | AC50 [6] | AC50 [3] | AC50 [8] | AC50 [1] | AC50 [2] |
| --- | --- | --- | --- | --- | --- | --- | --- | --- | --- | --- | --- | --- | --- | --- | --- | --- | --- | --- |
| CCc1ncc(C)[nH]1 | inactive | inactive | inactive | inactive | inactive | inactive | inactive | inactive | inactive | inactive |  |  |  |  |  |  |  |  |
| CC(Oc1cc(Cl)ccc1Cl)C(=O)O (stereo not given) | inactive | inactive | inactive | inactive | inactive | inactive | inactive | inactive | inactive | inactive |  |  |  |  |  |  |  |  |
| CC(=O)c1c(C)c([N+](=O)[O-])c(C(C)(C)C)c([N+](=O)[O-])c1C | inactive | inactive | inactive | inactive | inactive | inactive | inactive | inactive |  | inactive | 1.6 µM (active) |  |  |  |  |  |  |  |
| OCC#CCO | inactive | inactive | inactive | inactive | inactive | inactive | inactive | inactive | inactive | inactive |  |  |  |  |  |  |  |  |
| Cc1ccc(-c2ccccc2)cc1 | inactive | inactive | inactive | inactive | inactive | inactive | inactive | inactive | inactive | inactive |  |  |  |  |  |  |  |  |
| COc1ccccc1N=Nc1c(S(=O)(=O)O)cc2cc(S(=O)(=O)O)cc(NC(C)=O)c2c1O | inactive | inactive | inactive | inactive |  | inactive | inactive | inactive | inactive | inactive |  | 16.4 µM (active) |  |  |  |  |  |  |
| CC(=O)C(C)O (stereo not given) | inactive | inactive | inactive | inactive | inactive | inactive | inactive | inactive | inactive | inactive |  |  |  |  |  |  |  |  |
| CC(=O)NCCO | inactive | inactive | inactive | inactive | inactive | inactive | inactive | inactive | inactive | inactive |  |  |  |  |  |  |  |  |
| c1ccc(CCc2ccccc2)cc1 | inactive | inactive | inactive |  | inactive |  | inactive | inactive | inactive | inactive |  |  | 161 µM (active) | 172 µM (active) |  |  |  |  |
| C=CC(=O)OCCCC | inactive | inactive | inactive | inactive | inactive | inactive | inactive | inactive | inactive | inactive |  |  |  |  |  |  |  |  |
| Cc1ncc[nH]1 | inactive | inactive | inactive | inactive | inactive | inactive | inactive | inactive | inactive | inactive |  |  |  |  |  |  |  |  |
| C[Si](C)(C)O[Si](C)(C)C | inactive | inactive | inactive | inactive | inactive | inactive | inactive | inactive | inactive | inactive |  |  |  |  |  |  |  |  |
| NCC1CCCC(CN)C1 (stereo not given) | inactive | inactive | inactive | inactive | inactive | inactive | inactive | inactive | inactive | inactive |  |  |  |  |  |  |  |  |
| COc1ccc(CCN2CCC(Nc3nc4ccccc4n3Cc3ccc(F)cc3)CC2)cc1 | inactive | inactive | inactive | inactive | inactive | inactive | inactive | inactive | inactive | inactive |  |  |  |  |  |  |  |  |
| CCCC(=O)OCCc1ccccc1 | inactive | inactive | inactive | inactive | inactive | inactive | inactive | inactive | inactive | inactive |  |  |  |  |  |  |  |  |
| Clc1cc(Cl)c(-c2c(Cl)c(Cl)cc(Cl)c2Cl)cc1Cl | inactive | inactive |  |  | inactive |  | inactive | inactive | inactive | inactive |  |  | 21.8 µM (active) | 35 µM (active) | 30.4 µM (active) |  |  |  |
| C[C@H](CCC(=O)NCC(=O)O)[C@H]1CC[C@H]2[C@@H]3[C@H](O)C[C@@H]4C[C@H](O)CC[C@]4(C)[C@H]3C[C@H](O)[C@]12C | inactive | inactive | inactive | inactive | inactive | inactive | inactive | inactive | inactive | inactive |  |  |  |  |  |  |  |  |
| CCOc1ccccc1O | inactive | inactive | inactive | inactive | inactive | inactive | inactive | inactive | inactive | inactive |  |  |  |  |  |  |  |  |
| COc1cc(Cl)c(OC)cc1N | inactive | inactive | inactive | inactive |  | inactive | inactive | inactive | inactive | inactive |  | 51.2 µM (active) |  |  |  |  |  |  |
| COc1ccc(COC(C)=O)cc1 | inactive | inactive | inactive | inactive | inactive | inactive | inactive | inactive | inactive | inactive |  |  |  |  |  |  |  |  |
| CCC(Cl)C(Cl)C(Cl)CC(Cl)C(Cl)C(C)Cl (stereo not given) | inactive | inactive |  |  | inactive |  | inactive |  | inactive | inactive |  |  | 9.99 µM (active) | 55.7 µM (active) | 47.7 µM (active) | 116 µM (active) |  |  |
| COc1ccc(N=Nc2cc(C)c(N=Nc3ccc(S(=O)(=O)O)cc3)cc2OC)cc1 |  |  | inactive |  |  | inactive | inactive | inactive | inactive | inactive |  | 4.25 µM (active) | 74.3 µM (active) |  |  |  | 19.8 µM (active) | 42.9 µM (active) |
| O=c1c(O)c(-c2ccc(O)cc2)oc2cc(O)cc(O)c12 | inactive | inactive |  | inactive | inactive | inactive | inactive | inactive | inactive | inactive |  |  |  |  | 9.22 µM (active) |  |  |  |
| Cc1cc(C)nc(NS(=O)(=O)c2ccc(N)cc2)n1 | inactive | inactive | inactive | inactive | inactive | inactive | inactive | inactive | inactive | inactive |  |  |  |  |  |  |  |  |
